Laboratory results published in PubChem BioAssay AID1850 (Southern Research Specialized Biocontainment Screening …, 2009).
Several values for one entry are separate records, joined by “and”; a condition that tells them apart may be missing. Equal entries are not always repeated. The campaign covered roughly 310,000 compounds. About 1,000 (0.32%) were called active. A selection follows. Results with a measured potency or affinity are listed apart. A number with no mark means an inactive call. How the calls were made is not given here.

Assay: PhoP regulon inhibitors, Salmonella typhi PhoP promoter GFP reporter, confirmatory (AID 1850);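 further: 0% = induced wells with vehicle and 100% = uninduced wells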
Settings: fluorescence, 4 h, at 50 µM, active compounds read high

Structure (SMILES)	inhibition
C=CCc1cc(Cl)ccc1OCCN1CC(C)OC(C)C1 (centres undefined)	-16%
Cn1c(-c2cccc([N+](=O)[O-])c2)cnc1NCc1ccc(C#N)cc1	-3.32%
CC1(C)Cc2c(sc3c2c(N)nc(=S)n3Cc2ccccc2)CO1	-10.9%
O=C(NCCC1=CCCCC1)c1cc(S(=O)(=O)N2CCOCC2)ccc1Cl	-3.59%
Cc1ccc(S(=O)(=O)Nc2cc(C(=O)N3CCC4(CC3)OCCO4)ccc2N2CCCCC2)cc1	3.06%
Cc1nc(SCC(=O)Nc2cc(Cl)ccc2[N+](=O)[O-])nc(C)c1C	1.39%
O=C(CSc1nc2ccccc2[nH]1)N1CCN(C(=O)c2ccco2)CC1	-8.53%
CCCOc1ccc(CSC2=NCCN2)cc1[N+](=O)[O-]	23.3%
CCCCOc1ccc(CSCCN)cc1Cl	12%
CCOc1ccc(CSC(=N)N)cc1Cl	20.5%
CCCOc1ccc(CCCN=C(N)N)cc1Cl	22.8%
CCCCOc1ccc(CSC2=NCCN2)cc1[N+](=O)[O-]	7.52%
CCOc1ccc(CN=C(N)N=C(N)N)cc1Cl	20%
COc1ccc(CSC(=N)N)cc1[N+](=O)[O-]	-11.2%
CCOc1ccc(CSC(=N)N)cc1[N+](=O)[O-]	-0.03%
Cc1cc(C(=O)Cn2nc(C(=O)O)c3ccccc3c2=O)c(C)n1-c1ccc(OC(F)F)cc1	-17.2%
CCOC(=O)c1ccc(NC(=O)N2CCOCC2)cc1	9.07%
O=C(CCN1C(=O)C2CC=C(Cl)CC2C1=O)N1CCCCC1 (centres undefined)	4.62%
O=C1c2ccccc2-c2nc3ccccc3n21	-6.73% and -7.55%
CCCOc1ccc(Br)cc1CSC(=N)N	20.4%
CCOc1ccc(Br)cc1CSC(=N)N	-6.33%
O=C(CN1C(=O)NC2(CCCC2)C1=O)Nc1ccc(S(=O)(=O)N2CCOCC2)cc1	-0.54%
OCCNc1nc(Nc2ccccc2Cl)nc(N2CCCC2)n1	-6.06%
Cc1cc(NCCO)c2ccccc2n1	-12.1%
Cc1ccc(Nc2nc(N)c([N+](=O)[O-])c(NCCO)n2)cc1C	13.6%

Structure (SMILES)	inhibition
OCCNc1nc(NCc2ccccc2)c2ccccc2n1	-4.21%
OCCNc1nc(Nc2ccc(O)cc2)nc2ccccc12	1.07%
OCCNc1nc(Nc2ccccc2)nc(Nc2ccccc2)n1	-3.62%
O=C(NCCO)c1nc(NCCO)c2ccccc2n1	-2.84%
OCCNc1nc(-c2ccccc2)nc2ccccc12	16%
O=C(CSc1ccc2c(c1)OCCO2)NCc1ccccc1	6.58%
CC(Sc1nnc(Nc2ccccc2)s1)C(=O)NC1CCCc2ccccc21 (centres undefined)	9.25%
O=C(COc1ccc(Br)cc1)N(CCO)CCO	-3.36%
O=P(O)(Oc1ccccc1)OC(c1ccccc1)C(F)(F)C(F)(F)F (centres undefined)	5.37%
O=C(NCCNS(=O)(=O)c1ccc(Cl)cc1)c1cc(OCC(F)(F)F)ccc1OCC(F)(F)F	0.75%
c1coc(-c2cc(C3CCNCC3)[nH]n2)c1	10.6%
CC(Oc1ccccc1)C(=O)N=C1SC2CS(=O)(=O)CC2N1Cc1ccc(F)cc1 (centres undefined)	2.75%
COc1cc(C(=O)OCC(=O)NCc2ccc(F)cc2)cc(NC(=O)c2cccs2)c1OC	12.9%
COCCN(Cc1cc2cc3c(cc2nc1Cl)OCO3)C(=O)c1ccc(C)cc1	-6.89%
CCc1ccc(CN2C(=O)c3ccccc3C2C(=O)NCc2cccnc2)cc1 (centres undefined)	-8.38%
OCCNc1nc(Nc2cccc(O)c2)nc2ccccc12	-3.51%
COc1ccc(OC)c(Nc2nc(NCCO)c3ccccc3n2)c1	-0.87%
CN1N=C(C(=O)Nc2ccc3c(c2)CCC3)CCC1=O	-2.98%
COc1cccc(COc2ncnc3sccc23)c1	3.57%
O=C(O)c1oc2ccccc2c1CN1CCN(c2ccccc2)CC1	-0.62%
COc1ccc(OCC(=O)Nn2c(-c3cccc(OC)c3)nc3ccccc3c2=O)cc1	-2.54%
COCCCn1c(SCC(=O)NC2CCCC2)nnc1-c1cccs1	7.9%
COc1ccc(/C(O)=C/C(=O)C(=O)NNC(=O)c2ccccc2)cc1	12.4%
Nc1ccccc1C(=O)NNC(=O)C(=O)/C=C(\O)c1ccccc1	3.15%
COc1ccc(-c2nnc(OC)c3ccccc23)cc1	-2.2%

Structure (SMILES)	inhibition
O=C(O)C1=C[C@H](c2csc3ccccc23)C[C@H](OCc2ccc(CO)cc2)O1	17.9%
NS(=O)(=O)c1ccc(CCNC(=O)C2CCCO2)cc1 (centres undefined)	-6.93%
CC(C)N1C(=O)/C(=C\c2nc3ccccc3c(=O)n2-c2ccccc2)c2ccccc21	-1.3%
Cn1c(N)c(C(C[N+](=O)[O-])c2ccccc2Cl)c(=O)n(C)c1=O (centres undefined)	16%
COc1cc(C(C[N+](=O)[O-])c2c(N)n(C)c(=O)n(C)c2=O)ccc1O (centres undefined)	-9.41%
Cc1c(CCC(=O)NCCCn2ccnc2)c(=O)oc2c(C)c3oc4c(c3cc12)CCCC4	2.2%
Cc1ccccc1S(=O)(=O)Cc1ccc(C(=O)O)o1	-5.44%
Cc1cc(C)cc(Nc2cc(=O)n(C3CCCCC3)c(=O)[nH]2)c1	3.88%
Cn1c(NC2CCCCC2)cc(=O)n(C)c1=O	-41.1%
O=C(O)c1ccccc1NCc1cccs1	-6.17%
O=C(NNc1c2ccccc2nc2ccccc12)c1ccccc1Cl	5.14%
Cc1cc(C(=O)Cn2nc(C(=O)O)c3ccccc3c2=O)c(C)n1CC(F)(F)F	-16%
O=C(NNC(=O)C1CC=CCC1)c1cccc(Br)c1 (centres undefined)	5.92%
CCOc1cc(CN2CCc3c([nH]c4ccccc34)C2)ccc1OC	-1.33%
CCCCCCNC(=O)C(=O)NCCc1ccc(Cl)cc1	-2.68%
CCCCCc1ccc(CC(=O)O)cc1	7.27%
Cc1[nH]c2ccccc2c1C(=O)CN1C(=O)C(=O)N(Cc2ccco2)C1=O	-2.82%
CN(Cc1ccccc1)CC(O)COc1ccc(CNCc2cc3ccccc3s2)cc1 (centres undefined)	5.91%
CN(Cc1ccccc1)CC(O)COc1ccc(CNCc2cccnc2)cc1 (centres undefined)	6.07%
COc1ccc(OC(C)C(=O)NCc2cccnc2)cc1 (centres undefined)	-6.99%
O=C(Nc1ccc(Cl)c(Cl)c1)c1ccccc1	-28.6%
O=C(Nc1cccc(Cl)c1)c1ccccc1	-1.86%
COc1cc(C)ccc1N(CCCN1C(=O)c2cccc3cccc(c23)C1=O)C(=O)c1cccs1	-7.11%
O=C1c2ccccc2NC(c2ccccc2O)N1c1ccc(F)cc1 (centres undefined)	-11.4%
CC1(C)Cc2c(cnn2-c2cccc(F)c2)C(NC(=O)c2ccc(=O)[nH]n2)C1 (centres undefined)	2.67%

Structure (SMILES)	inhibition
O=C(CCN1C(=O)c2ccccc2C1=O)Nn1cnnc1	-10.1%
CC(=O)c1ccc(NC(=O)C2CCCN2S(=O)(=O)c2ccc(F)cc2)cc1 (centres undefined)	0.38%
O=S1(=O)CCOC[C@H](c2ccccc2)N1Cc1cccc(Cl)c1	9.33%
CCCCOc1ccc(C)cc1CN(CCO)CCO	-0.81%
C=CCc1cc(C)ccc1OCCCC(C(=O)OCC)C(=O)OCC	-4.53%
Cc1cc(NC(=O)c2cccs2)n(-c2ccccc2)n1	-5.58%
CCOC(=O)c1cn(-c2ccc([N+](=O)[O-])cc2)c2cc(Cl)c([N+](=O)[O-])cc2c1=O	-25.3%
O=C(O)c1cn(-c2ccc(F)cc2)c(=O)c2ccccc12	-6.8%
CNC(=O)C(=O)NCC1OCCN1S(=O)(=O)c1ccc([N+](=O)[O-])cc1 (centres undefined)	0.4%
CC(=O)c1c(C)[nH]c(C(=O)COC(=O)c2ccc3c(=O)n4c(nc3c2)CCC4)c1C	-1.34%
Cc1ccc2nsnc2c1NC(=O)c1ccc([N+](=O)[O-])o1	1.72%
CCn1nnc(NC(=O)c2ccc(-c3ccccc3[N+](=O)[O-])o2)n1	11.3%
O=C(Nc1ccc(Cc2ccncc2)cc1)c1ccc(Br)o1	7.97%
O=C(Nc1c(Cl)ccc2nsnc12)c1ccco1	-5.33%
Cc1ccccc1NC(=O)c1ccc([N+](=O)[O-])o1	11.6%
Cc1cccc(NC(=O)c2ccc([N+](=O)[O-])o2)c1C	-7.49%
CCn1nnc(NC(=O)c2ccc(Br)o2)n1	3.35%
CC(=O)c1ccc(NC(=O)c2ccc([N+](=O)[O-])o2)cc1	10.8%
Cc1c(C(=O)N2CCC(N3CCSCC3)CC2)oc2c(F)cccc12	-3.19%
Cc1cc(NC(=O)NCC(F)(F)F)no1	-7.59%
CCN(CC)C(=O)c1sc2nc(N3CCOCC3)c3c(c2c1N)CCCC3	3.42%
O=C(Nc1ccccc1Cl)NC1(C(=O)NCc2ccncc2)CCCCC1	9.06%
CC(C)Cn1c(SCc2nc3ccccc3c(=O)[nH]2)nc2ccccc2c1=O	-7.91%
Cc1sc(NC(=O)C2=COCCO2)nc1-c1ccc(F)cc1	-5.87%
